PubChem BioAssay AID624405 (Broad Institute, 2012)
Hit rate of the full screen: of about 1,900 compounds, about 250 (13%) were called active. Not shown: some 4% with an inconclusive outcome.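 How the source made its calls: active means fitted curve reaches 40% rescue activity at or below the top valid dose, in every test run; inconclusive means test runs disagree, some active and some inactive; inactive means every run misses the threshold or moves the wrong way.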 Not all results are given here. Measured potencies and affinities stand elsewhere.

experiment: suppressors of statin myotoxicity in myotubes, dose response, cell-based, C2C12 myotubes, ATP luminescence, cherry pick (AID 624405); conditions: C2C12 myotubes + simvastatin, 48 h, scaled: DMSO wells 0, geranylgeraniol wells 100; series mostly up to 19.5 µM; rescue activity (ATP increase): at the top concentration;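 further: myotubes are challenged with simvastatin at 10 µM to lower ATP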

Compound | rescue activity (ATP increase)
C[C@H]1CN([C@@H](C)CO)C(=O)c2cc(C3=CCCCC3)cnc2O[C@H]1CN(C)C(=O)c1ccccn1 | -12.9% (inactive)
Cc1cc(NC(=O)c2ccc(N3C(=O)CCC3=O)cc2)no1 | 20.2% (inactive)
COc1cc(C)ccc1OCCCOc1cc(C)ccc1Cl | 12.3% (inactive)
COc1ccc(Cl)cc1C(=O)n1nc(C)cc1C | 0.34% (inactive)
C[C@@H]1CN([C@@H](C)CO)C(=O)Cc2cc(NC(=O)CCC(F)(F)F)ccc2O[C@H]1CN(C)Cc1ccc(Oc2ccccc2)cc1 | 34.1% (inactive)
Cc1ccc(-c2nc3ccccc3[nH]2)cc1NC(=O)c1ccco1 | -123% (inactive)
CCc1c(C)sc(NC(=O)c2ccco2)c1C(=O)N1CCCCC1 | 11.7% (inactive)
C[C@H](CO)N1C[C@H](C)[C@@H](CN(C)Cc2ccc(-c3ccccc3)cc2)Oc2ccc(NC(=O)Cc3cn(C)c4ccccc34)cc2CC1=O | 16.5% (inactive)
C[C@@H]1CN([C@H](C)CO)C(=O)c2cccc(NS(=O)(=O)c3cccs3)c2O[C@@H]1CN(C)Cc1ccc(Oc2ccccc2)cc1 | 37.4% (inactive)
CC1Cc2ccccc2N1C(=O)C1CCN(S(=O)(=O)Cc2ccccc2)CC1 (stereo not given) | 13.7% (inactive)
Cc1cc(C(=O)CSc2nnnn2-c2ccccc2)c(C)n1CCc1ccccc1 | -34.3% (inactive)
CCOC(=O)c1ccc(-c2c(C(=O)OCC)oc3cc(O)c(CC)cc3c2=O)o1 | 25.6% (inactive)
Cc1cccc(C(=O)N2CCC(n3nnc4cc(F)ccc43)CC2)c1 | -54.9% (inactive)
CCC(NS(=O)(=O)c1ccc(C)cc1)C(=O)Nc1ccc(NC(C)=O)cc1 (stereo not given) | -17.2% (inactive)
CS(=O)(=O)c1ncc(Cl)c(C(=O)Nc2ccc(OC(F)F)cc2)n1 | -436% (inactive)
COc1ccccc1NC(=O)CN1C(=O)CCS(=O)(=O)c2ccccc21 | 49.8% (inactive)
Cc1cccc(C)c1NC(=O)c1nc(S(=O)(=O)Cc2ccccc2)ncc1Cl | -777% (inactive)
Cc1noc(C)c1NC(=O)Nc1ccc2c(c1)C(=O)N([C@H](C)CO)C[C@@H](C)[C@H](CN(C)C(=O)Nc1ccccc1)OCCCC[C@@H](C)O2 | 2.09% (inactive)
CN1C[C@@H]2[C@H](c3ccccc31)[C@H](CO)N2Cc1ccccc1 | -1.19% (inactive)
Nc1nc(CSc2nnnn2-c2ccccc2)nc(N2CCCc3ccccc32)n1 | -0.398% (inactive)
COC(=O)c1c(C)noc1-c1cc(C)on1 | 21.9% (inactive)
C[C@@H]1CN([C@H](C)CO)C(=O)c2cc(NC(=O)Nc3ccc(F)cc3)ccc2O[C@@H](C)CCCCO[C@@H]1CN(C)S(=O)(=O)c1cccs1 | -1.09% (inactive)
COc1cccc(-c2cnc3c(c2)C(=O)N([C@H](C)CO)C[C@H](C)[C@H](CN(C)Cc2cccc(C)c2)O3)c1 | -22.6% (inactive)
C[C@@H]1CN([C@H](C)CO)C(=O)c2cc(NS(C)(=O)=O)ccc2O[C@@H](C)CCCCO[C@H]1CN(C)S(=O)(=O)c1ccc(Cl)cc1 | 15.7% (inactive)
COc1ccc(NC(=O)Nc2ccc3c(c2)C(=O)N([C@@H](C)CO)C[C@@H](C)[C@@H](CN(C)CC2CCCCC2)OCCCC[C@H](C)O3)cc1 | -15.9% (inactive)

Compound | rescue activity (ATP increase)
Cc1cccc(Cn2c(N3CCCCC3C)nc3c2c(=O)[nH]c(=O)n3C)c1 (stereo not given) | 39.2% (inactive)
CCCCn1c(SCc2ccccn2)nc2c1c(=O)n(C)c(=O)n2C | 30.4% (inactive)
CCOCCn1c(N2CCN(c3ccc(OC)cc3)CC2)nc2c1c(=O)[nH]c(=O)n2C | -0.858% (inactive)
CCCCCn1c(N2CCC(C(N)=O)CC2)nc2c1c(=O)[nH]c(=O)n2C | 4.98% (inactive)
O=C(Nc1ccc2nn(-c3ccccc3)nc2c1)c1cccnc1 | -57.5% (inactive)
O=C(CSCc1ccc(Cl)cc1)N/N=C/c1ccccc1 | -13.5% (inactive)
C[C@@H]1CN([C@@H](C)CO)C(=O)Cc2cc(NC(=O)Nc3cccc4ccccc34)ccc2O[C@H]1CN(C)Cc1ccc(Oc2ccccc2)cc1 | 9.69% (inactive)
O=C(Nc1ccccc1Cl)NC1(C(=O)N2CCCCC2)CCCCC1 | 17% (inactive)
Cc1ccc(-c2cc(N)n(-c3ccc(C)cc3)n2)cc1 | -27% (inactive)
C=CCn1c(=O)/c(=C\c2ccsc2)s/c1=C(/C#N)C(=O)NCCN1CCOCC1 | -5.47% (inactive)
Cc1ccc(S(=O)(=O)Nc2ccc3c(c2)C(=O)N([C@@H](C)CO)C[C@H](C)[C@H](CN(C)Cc2ccc(C(=O)Nc4ccccc4N)cc2)O3)cc1 | -0.826% [at 16 µM] (inactive)
C[C@H]1CN([C@@H](C)CO)C(=O)c2cc(NS(=O)(=O)c3ccc(Cl)cc3)ccc2O[C@H]1CN(C)Cc1ccc(Oc2ccccc2)cc1 | 26.2% (inactive)
C[C@@H]1CN([C@H](C)CO)C(=O)c2cc(NS(=O)(=O)c3ccc(Cl)cc3)ccc2O[C@H]1CN(C)C(=O)Nc1cccc2ccccc12 | 6.95% [at 21 µM] (inactive)
C[C@@H]1CCCCO[C@H](CN(C)C(=O)Nc2cccc3ccccc23)[C@H](C)CN([C@H](C)CO)C(=O)c2cc(NS(=O)(=O)c3ccc(Cl)cc3)ccc2O1 | 35.3% (inactive)
Cc1ccc(S(=O)(=O)Nc2ccc3c(c2)C(=O)N([C@@H](C)CO)C[C@H](C)[C@H](CN(C)Cc2ccc(C(F)(F)F)cc2)O3)cc1 | 28.9% (inactive)
C[C@H]1CN([C@@H](C)CO)C(=O)c2cc(NC(=O)Nc3ccc(C(F)(F)F)cc3)ccc2O[C@@H]1CN(C)Cc1ccc(C(=O)Nc2ccccc2N)cc1 | 12.3% [at 18 µM] (inactive)
C[C@@H]1CCCCO[C@@H](CN(C)Cc2ccc(C(F)(F)F)cc2)[C@H](C)CN([C@@H](C)CO)C(=O)c2cc(NC(=O)c3ccncc3)ccc2O1 | 24.7% (inactive)
C[C@H]1CCCCO[C@@H](CN(C)C(=O)Nc2ccc3c(c2)OCO3)[C@@H](C)CN([C@@H](C)CO)C(=O)c2cc(NS(=O)(=O)c3cccs3)ccc2O1 | 12.1% (inactive)
COc1ccc(S(=O)(=O)Nc2ccc3c(c2)C(=O)N([C@@H](C)CO)C[C@H](C)[C@@H](CN(C)S(=O)(=O)c2cccs2)OCCCC[C@@H](C)O3)cc1 | 11.9% (inactive)
CCOc1ccc(C2SCC(=O)N2c2c(C)n(C)n(-c3ccccc3)c2=O)cc1 (stereo not given) | 41.8% (inactive)
COc1ccccc1Oc1ccc2c(c1)C(=O)N(c1ccc(O)cc1)C2=O | -8.71% (inactive)
C[C@@H]1CN([C@H](C)CO)C(=O)c2cc(C#CC3CCCCC3)cnc2O[C@@H]1CN(C)C(=O)C1CCCCC1 | -7.4% (inactive)
COc1ccc(Br)cc1C1SCCN1S(C)(=O)=O (stereo not given) | 13% (inactive)
CCC12CC3CC(C1)CC(C(=O)NNC(N)=O)(C3)C2 | 14.5% (inactive)
COCCNC(=O)C(c1ccc(C)o1)N(Cc1ccc(OC)cc1)C(=O)Cn1nnc2ccccc21 (stereo not given) | 14.8% (inactive)
